Unmarked numbers belong to inactive results. Inconclusive results are not listed. Where a call stands in place of a potency, no number is given. The source made the active and inactive calls. Unless noted, calls follow the shape of the dose curve; as a rule, active = well fitted curve in the direction sought with a large enough effect in the repeat runs; inconclusive = weak or mixed curves; inactive = no such curve, though single readings can be large; an effect the other way counts as inactive or inconclusive.
Assays:
[1] = A CellTox Green Cytotoxicity Assay to monitor cytotoxicity in HepG2 cells - 8 hour (AID 1224890); also: nearly all actives have a fitted effect of over 45% in size
In short: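 Read-out is fluorescence of a cyanine dye excluded from live cells that stains DNA of dead HepG2 cells, with signal proportional to cytotoxicity. Plates were read at 0, 8, 16, 24, 32 and 40 h after compound addition.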

[2] = qHTS assay to identify small molecule antagonists of the estrogen receptor alpha (ER-alpha) signaling pathway using the BG1 cell line in the presence of 0.1 nM 17-beta-estradiol - cell viability counter screen (AID 1259241); also: nearly all actives have a fitted effect of over 40% in size
In short: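 VM7Luc4E2 cells (endogenous ER-alpha, 4×ERE-luciferase), hormone-starved 5 days in charcoal-stripped FBS, were treated with compounds plus 0.1 nM 17beta-estradiol for 22 hr at 37C; viability read in same wells as CellTiter-Fluor live-cell protease fluorescence.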

[3] = qHTS assay to identify small molecule antagonists of the androgen receptor (AR) signaling pathway using the MDA cell line in the presence of 0.5 nM R1881 - cell viability counter screen (AID 1259242); also: nearly all actives have a fitted effect of over 45% in size
In short: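 Counter screen for cytotoxicity run in the same wells as the AR antagonist reporter screen: MDA-kb2 cells were treated 16 hr with test compounds and 0.5 nM R1881, then live-cell protease activity was measured by fluorescence.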

[4] = biological target: Estrogen receptor (Homo sapiens) (UniProt P03372); assay: qHTS assay to identify small molecule antagonists of the estrogen receptor alpha (ER-alpha) signaling pathway using the BG1 cell line in the presence of 0.1 nM 17-beta-estradiol (AID 1259244); also: nearly all actives have a fitted effect of over 50% in size
Sequence of Estrogen receptor (Homo sapiens) (P03372 whole entry, looked up): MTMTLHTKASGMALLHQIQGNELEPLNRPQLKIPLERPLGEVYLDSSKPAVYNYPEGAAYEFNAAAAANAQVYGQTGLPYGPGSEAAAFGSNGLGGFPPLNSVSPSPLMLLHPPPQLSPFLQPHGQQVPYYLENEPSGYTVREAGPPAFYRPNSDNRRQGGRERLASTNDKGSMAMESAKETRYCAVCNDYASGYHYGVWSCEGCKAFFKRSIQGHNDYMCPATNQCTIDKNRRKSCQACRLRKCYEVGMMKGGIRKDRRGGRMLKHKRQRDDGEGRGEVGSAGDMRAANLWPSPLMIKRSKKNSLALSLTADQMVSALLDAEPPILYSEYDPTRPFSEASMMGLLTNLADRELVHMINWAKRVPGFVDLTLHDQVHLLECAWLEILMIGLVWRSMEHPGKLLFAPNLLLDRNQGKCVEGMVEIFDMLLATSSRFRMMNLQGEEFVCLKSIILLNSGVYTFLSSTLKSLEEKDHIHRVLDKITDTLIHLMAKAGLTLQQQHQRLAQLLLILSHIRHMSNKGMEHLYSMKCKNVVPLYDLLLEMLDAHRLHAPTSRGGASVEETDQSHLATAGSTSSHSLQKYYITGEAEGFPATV
In short: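 Cells: VM7Luc4E2, endogenous ER-alpha, 4x ERE-luc stable. Pre-culture 5 d, phenol red-free, charcoal-stripped FBS. Plated 24 h, compound + E2 0.1 nM final, 22 h 37C/5% CO2. Readout ONE-Glo luminescence.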

[5] = qHTS assay to identify small molecule HDAC inhibitors (AID 1259364); also: nearly all actives have a fitted effect of over 45% in size; also: potency is read from the fitted curve at half-maximal effect
In short: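 Luminescence from a cell-permeant luminogenic class I/II HDAC substrate reports endogenous deacetylase activity in intact HCT-116 cells treated with compounds for 2 h.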

[6] = qHTS assay to identify small molecule HDAC inhibitors - cell viability counter screen (AID 1259365); also: series mostly up to about 92 µM; nearly all actives have a fitted effect of over 50% in size
In short: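 Wild-type HCT-116 cells were seeded at 1,500 per well, incubated overnight at 37 C, then exposed to compounds in DMSO for 2hr. Viability was read by CellTiter-Glo luminescence after 30min at room temperature.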

[7] = qHTS assay to identify small molecule agonists of the sonic hedgehog signaling (Shh) pathway - cell viability counter screen (AID 1259366); also: nearly all actives have a fitted effect of over 50% in size
In short: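 NIH/3T3-derived 3T3 Gli1-Luc cells (stable Gli1-responsive firefly luciferase reporter) were seeded, rested 4 hr at 37 C/5% CO2, then exposed to compounds in DMSO for 24 hr; viability was read by CellTiter-Fluor fluorescence in the same wells.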

[8] = qHTS assay to identify small molecule antagonists of the sonic hedgehog signaling (Shh) pathway - cell viability counter screen (AID 1259367); also: nearly all actives have a fitted effect of over 55% in size
In short: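 After a 4 hr settling period, 3T3 Gli1-Luc cells were treated with DMSO-dissolved chemicals and conditioned medium, kept 24 hr at 37C in 5% CO2, and assayed for viability by CellTiter-Fluor fluorescence following 1 hr reagent incubation.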

[9] = qHTS assay to identify small molecule agonists of the sonic hedgehog signaling (Shh) pathway (AID 1259368; calls by dose curve; also: series mostly up to about 92 µM; nearly all actives have a fitted effect of over 15% in size)
In short: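 3T3Gli1-Luc (NIH/3T3 clone, stable Gli1-Luc); 4 hr pre-incubation, then cpd in DMSO 24 hr, 37 C/5% CO2; luciferase reagent 30 min RT; luminescence.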

[10] = qHTS assay to identify small molecule antagonists of the sonic hedgehog signaling (Shh) pathway (AID 1259369; calls by dose curve; also: nearly all actives have a fitted effect of over 45% in size)
In short: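 3T3Gli1-Luc, conditioned-medium-stimulated, 24hr cpd, 37C/5% CO2; Gli1-driven firefly Luc luminescence after 30min RT with luciferase reagent. Cells plated 4hr before cpd.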

[11] = biological target: Estrogen receptor beta (Homo sapiens) (UniProt Q92731); assay: qHTS assay to identify small molecule agonists of the estrogen receptor beta (ER-beta) signaling pathway (AID 1259377; active = well fitted activation curve with a large enough effect in the signal ratio in the repeat runs, not every such curve was filed as active; the % refers to the signal ratio)
Sequence of Estrogen receptor beta (Homo sapiens) (Q92731 whole entry, looked up): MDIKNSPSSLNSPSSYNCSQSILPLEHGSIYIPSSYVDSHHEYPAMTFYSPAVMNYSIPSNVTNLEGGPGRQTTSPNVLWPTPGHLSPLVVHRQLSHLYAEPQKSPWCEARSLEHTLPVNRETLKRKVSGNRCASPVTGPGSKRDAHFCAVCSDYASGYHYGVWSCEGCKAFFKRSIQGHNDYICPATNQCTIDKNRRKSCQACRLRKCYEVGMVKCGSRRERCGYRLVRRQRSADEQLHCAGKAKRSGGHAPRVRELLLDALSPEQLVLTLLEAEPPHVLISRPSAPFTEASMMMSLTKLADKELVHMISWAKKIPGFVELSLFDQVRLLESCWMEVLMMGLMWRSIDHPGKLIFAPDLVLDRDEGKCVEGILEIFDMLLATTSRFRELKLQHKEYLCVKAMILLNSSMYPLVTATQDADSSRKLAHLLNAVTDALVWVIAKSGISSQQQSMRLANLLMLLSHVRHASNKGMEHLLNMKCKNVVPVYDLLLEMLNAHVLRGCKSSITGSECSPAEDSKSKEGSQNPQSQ
In short: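 ER-beta-UAS-bla HEK293T (GripTite) cells carrying a UAS-driven beta-lactamase reporter, in medium with 2% charcoal-stripped FBS, were exposed to compounds for 16 hr at 37C; LiveBLAzer B/G FRET substrate was then added and fluorescence read after 2 hours at room temperature.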

[12] = biological target: Estrogen receptor beta (Homo sapiens) (UniProt Q92731); assay: qHTS assay to identify small molecule antagonists of the estrogen receptor beta (ER-beta) signaling pathway (AID 1259378; active = well fitted inhibition curve with a large enough effect in the signal ratio in the repeat runs, not every such curve was filed as active; the % refers to the signal ratio)
In short: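 ER-beta-UAS-bla HEK293T (GripTite) cells in 2% charcoal-stripped FBS medium were preincubated 6 hr at 37C, dosed with compound, then stimulated with 1 nM E2 (final) for 16 hr; beta-lactamase reporter read by B/G FRET fluorescence after 2 hr substrate loading.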

[13] = qHTS assay to identify small molecule agonists of the estrogen receptor beta (ER-beta) signaling pathway - cell viability counter screen (AID 1259380); also: nearly all actives have a fitted effect of over 30% in size
In short: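 HEK293T ER-beta-UAS-bla; 2% CS-FBS; 6 hr pre-plate, 16 hr cpd at 37C/5% CO2; LiveBLAzer read first, then CellTiter-Glo 30 min RT, luminescence.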

[14] = qHTS assay to identify small molecule antagonists of the estrogen receptor beta (ER-beta) signaling pathway - cell viability counter screen (AID 1259382); also: series mostly up to about 92 µM; nearly all actives have a fitted effect of over 55% in size
In short: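 Cells: ER-beta-UAS-bla HEK293T, 2,000/well, 2% CS-FBS, 6 hr settle. Cpd + E2 (1nM final), 16 hr, 37C/5% CO2. Bla FRET substrate 2 hr RT, then CellTiter-Glo 30 min RT, luminescence.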

[15] = biological target: Estrogen receptor (Homo sapiens) (UniProt P03372); assay: qHTS assay to identify small molecule agonists of the estrogen receptor alpha (ER-alpha) signaling pathway in the presence of an antagonist (AID 1259383; calls by dose curve; also: top concentration of the series differs between compounds; nearly all actives have a fitted effect of over 15% in size)
In short: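 VM7Luc4E2, endog. ER-alpha + 4×ERE-luc; charcoal-stripped FBS, phenol red-free, 5 d; 24hr plating; +10.0nM ICI-182,780 (final); cpds 15 conc, 22hr, 37C/5% CO2; ONE-Glo luminescence.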

[16] = qHTS assay to identify small molecule agonists or antagonists of the thyroid stimulating hormone receptor (TSHR) signaling pathway - wild type cell line counter screen (AID 1259384; calls by dose curve)
In short: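 Wild-type HEK293 cells were plated 18 h at 37 C/5% CO2, pin-dosed with compound plus Ro20-1724 medium, held 30 min at room temperature, then given cAMP-d2 and anti-cAMP-cryptate; fluorescence was read after 1 h. Fifteen concentrations, triplicate.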

[17] = qHTS assay to identify small molecule phospholipidosis (PLD) inducers (AID 1259344; active = well fitted curve in the direction sought with a large enough effect; an effect the other way counts as inactive or inconclusive)
In short: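 HepG2 cells grown on collagen I take up LipidTOX Red while exposed to compound for 24 h; after fixation they are imaged at 20x and pit metrics are extracted.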

[18] = qHTS assay to identify small molecule agonists of the androgen receptor (AR) signaling pathway in the presence of an antagonist - cell viability counter screen (AID 1259379);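 also: MDA-kb2 human breast cancer cells carrying an MMTV luciferase reporter; series mostly up to about 92 µM; nearly all actives have a fitted effect of over 25% in size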
In short: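 Cells: MDA-kb2 (MMTV-luc, AR and GR elements), 3,000/well, 5 hr settle. Added: nilutamide 3.0uM final, then compounds (15 conc.). Incubation: 16 hr, 37C, no CO2. Read-out: CellTiter-Fluor, 1 hr, fluorescence.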

## COc1ccc(Nc2ccc(OC)cc2)cc1
[1]
  Potency: inactive
[2]
  Potency: inactive
[3]
  outcome: inactive
[4]
  Potency: inactive
[5]
  Potency: 27.8 µM (active)
[6]
  outcome: inactive
[7]
  Potency: inactive
[8]
  Potency: inactive
[9]
  Potency: inactive
[10]
  Potency: inactive
[11]
  outcome: inactive
[12]
  Potency: inactive
[13]
  Potency: inactive
[14]
  outcome: inactive
[15]
  Potency: inactive
[16]
  outcome: inactive

## CCCN(CCC)C(=O)C(CCC(=O)O)NC(=O)c1ccccc1 (stereo not drawn)
[1]
  Potency: inactive
[2]
  Potency: inactive
[3]
  outcome: inactive
[17]
  outcome: inactive
[5]
  Potency: inactive
[6]
  outcome: inactive
[7]
  Potency: inactive
[8]
  Potency: inactive
[9]
  Potency: inactive
[10]
  Potency: inactive
[18]
  Potency: inactive
[13]
  Potency: inactive
[14]
  outcome: inactive

## O=C(O)[C@@H]1CSCN1
[1]
  Potency: inactive
[2]
  Potency: inactive
[3]
  outcome: inactive
[17]
  outcome: inactive
[5]
  Potency: inactive
[6]
  outcome: inactive
[7]
  Potency: inactive
[8]
  Potency: inactive
[9]
  Potency: inactive
[10]
  Potency: inactive
[18]
  Potency: inactive
[13]
  Potency: inactive
[14]
  outcome: inactive
[16]
  outcome: inactive

— PubChem BioAssay (Tox21)
